In PubChem BioAssay AID1347416 (National Center for Advancing Translational Sciences (NCATS), 2020):
In all, about 4,100 compounds went through this assay and about 1,600 (39%) were called active. About 25% were inconclusive and are not listed. The call rests on the fitted dose curve; in most records, active means well fitted inhibition curve with a large enough effect; inconclusive means small, poorly fitted or top-dose-only effect; inactive means no such curve, though single readings can be large or run the other way. The list shows a part of the results.

experiment: qHTS Validation assay for Inhibitors of Plasmodium falciparum Dd2 growth in vitro; further: nearly all actives have a fitted effect of over 70% in size; settings: P. falciparum Dd2 in RBCs, SYBR Green growth, 72 h; series mostly up to 28.7 µM; activity change, negative = inhibition: at the top concentration
Outline: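 P. falciparum Dd2-infected red blood cells (2.5% hematocrit, 0.3% parasitemia) grown 72 h at 37 °C under 5% O2 with compounds in a titration, 29 uM to 0.5 nM final. Growth read as SYBR Green-1 fluorescence after ~16 h lysis; artesunate 300 nM as positive control.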
On the % scale 0 is the no-effect control and ±100 the full control effect; potency means the concentration at half of the fitted maximal effect.

Row | Structure (SMILES) | activity change, negative = inhibition | Potency
1 | N=c1ccn(CC(=O)c2ccc(-c3ccccc3)cc2)cc1 |  | 0.944 µM (active)
2 | Cc1ccc(-c2cc(=O)c3cc(C)ccc3[nH]2)cc1 |  | 10.6 µM (active)
3 | Cc1ccccc1C(=O)Nc1cccc(-c2nc3cccnc3s2)c1 | 6.23% (inactive) | 
4 | CCOC(=O)COn1c(-n2nc(C)cc2C)nc2ccccc2c1=O |  | 9.44 µM (active)
5 | CC1(CNc2ccccc2)COc2ccc(C(=O)NCc3ccc(F)cc3)cc2N1 (stereo not given) | -5.85% [at 43.1 µM] (inactive) | 
6 | CCCc1noc(-c2ccn3c(CNC(=O)C(C)Oc4ccccc4)nnc3c2)n1 (stereo not given) | -11.4% (inactive) | 
7 | COc1ccc(CCN(C)C(=O)CC(c2cccc(F)c2)c2cn(C)c3ccccc23)cc1OC (stereo not given) |  | 8.41 µM (active)
8 | CCOC(=O)Cn1c2c(c(=N)c3c1CCC3)CCC2 | -10.2% (inactive) | 
9 | Cc1ccc(-c2csc3nc[nH]c(=O)c23)c(C)c1 | 48.1% (inactive) | 
10 | CC1(c2ccccc2)N(Cc2ccccc2F)C(=O)OC12CCN(Cc1cccc(O)c1)CC2 (stereo not given) |  | 6.68 µM (active)
11 | CCc1c(C)c2ccc(O)c(CN3CCN(c4ccccc4)CC3)c2oc1=O |  | 2.37 µM (active)
12 | COC[C@@H]1CN(c2cnccn2)C[C@H]1C(=O)Nc1ccc(OC)nc1 | 17.9% (inactive) | 
13 | Cc1noc(-c2cccc(OC3CN(S(=O)(=O)c4cn(C)cn4)C3)c2)n1 | 38.6% (inactive) | 
14 | Cc1cnc(C(=O)Nc2cccc3cccnc23)cn1 |  | 2.66 µM (active)
15 | COc1nc2ccccc2nc1CCC(=O)N[C@H]1COC[C@H]1Cc1cc(C)no1 | 41.7% (inactive) | 
16 | CC1CCN(c2nc3c(S(=O)(=O)c4ccccc4)nnn3c3ccc(Cl)cc23)CC1 |  | 2.66 µM (active)
17 | Cc1oc2ccc(O)c(CN3CCN(Cc4ccccc4)CC3)c2c1C(=O)Nc1cccc(Cl)c1C |  | 0.596 µM (active)
18 | O=C(c1[nH]nc2c1COc1ccccc1-2)N1CCC(Cc2nncn2CC2CC2)CC1 | -3.31% (inactive) | 
19 | O=C(C1CCC1)N1CCC2(CC1)CC(N(Cc1ccccc1)C1CC1)CCO2 (stereo not given) | -0.913% (inactive) | 
20 | O=C1NCCCCCCN(C(=O)C2CCC2)[C@H]2C[C@H](c3nc(-c4cccnc4)no3)C[C@@H]12 | 3.93% (inactive) | 
21 | COC(=O)[C@]1(C)CCC[C@@]2(C)C3CC[C@@]4(C)C[C@]3(CCC21)CC(=O)N4Cc1ccc(OC)cc1 (stereo not given in full) |  | 3.76 µM (active)
22 | COc1ccc(CNC[C@H]2COCc3nc4cc(C(F)(F)F)ccc4n32)cn1 | 14.2% [at 43.1 µM] (inactive) | 
23 | COc1ccccc1C(=O)N1CCC2(CC1)OC(=O)N(CCOc1ccccc1)C2(C)c1cccnc1 (stereo not given) |  | 9.44 µM (active)

Row | Structure (SMILES) | activity change, negative = inhibition | Potency
24 | COc1ccccc1CCNC(=O)c1cccn1-c1nnc(N2CCCCC2)s1 | -6.38% (inactive) | 
25 | CCN1CCN(C(=O)c2ccc3c(c2)N(Cc2ccc(Cl)cc2)C(=O)c2ccccc2S3=O)CC1 (stereo not given) |  | 0.668 µM (active)
26 | c1ccc(Nc2nc(NCc3ccco3)c3ccccc3n2)cc1 |  | 1.68 µM (active)
27 | CN1c2cc(C(=O)Nc3ccc(S(N)(=O)=O)cc3)ccc2C(=O)N2CCCCC21 (stereo not given) | 39.2% (inactive) | 
28 | CCOc1ccc(Nc2nc(NCC3CCCO3)c3ccccc3n2)cc1 (stereo not given) |  | 1.88 µM (active)
29 | CCC(=O)N1CCN(c2nc3c(s2)CC(C(=O)NCc2ccc(C)o2)CC3)CC1 (stereo not given) | -36.4% (inactive) | 
30 | Cc1[nH]c2c(C)cccc2c(=O)c1Br |  | 5.31 µM (active)
31 | COc1ccc(CN2CCC3(CC(c4ccc(OC)cc4)=NO3)C2)cc1 (stereo not given) | 8.93% (inactive) | 
32 | CN1CCN(c2ccc(-c3noc([C@@H]4CCCN4C4CCCCC4)n3)cn2)CC1 |  | 19.3 µM (active)
33 | Cc1cnc(C(=O)N[C@@H]2CCC[C@@H]2C(=O)N2CCC(Cc3ccccc3)CC2)cn1 | -11.4% (inactive) | 
34 | Cc1ccc(CNC(=O)CCc2c(C)nc3nc(C)nn3c2C)cc1 | 11.6% (inactive) | 
35 | CCCCN(C)CCNC(=O)c1cc2c(-c3cccc(OC)c3)nn(C)c2s1 |  | 6.68 µM (active)
36 | Cc1cc(=O)n2[nH]c(NC(=O)c3cccc(Cl)c3)nc2n1 | -24% (inactive) | 
37 | COc1ccc(C(O)(CCC(C)C)C(CN2CCOCC2)c2ccccc2)cc1 (stereo not given) |  | 5.31 µM (active)
38 | CCNc1nc(NC(C)CC)nc(ON=C(C)C)n1 (stereo not given) |  | 8.41 µM (active)
39 | Cc1ccc(C(=O)N/N=C/c2ccc([N+](=O)[O-])s2)cc1 |  | 5.96 µM (active)
40 | COc1ccccc1-c1[nH]nc2ncc(-c3c(C)noc3C)nc12 | 36.2% [at 43.1 µM] (inactive) | 
41 | O=C(NC1CCCc2c1[nH]c1ccccc21)c1ccccc1 (stereo not given) | 6.14% (inactive) | 
42 | CCN(CC)c1ccc(NC(=O)COc2ccccc2C#N)cc1S(=O)(=O)Nc1ccccc1OC |  | 7.5 µM (active)
43 | COc1cccc(C(=O)N2CCC(N3C[C@H](O)C[C@H]3C(=O)N3CCc4ccccc4C3)CC2)c1 |  | 8.41 µM (active)
44 | Cc1ccccc1C(=O)N1CCCCC12Cc1ccccc1NC2=O (stereo not given) | 40.8% [at 43.1 µM] (inactive) | 
45 | CC(C)c1nc2oc3c(NCC4CCCO4)ncnc3c2c2c1CCC2 (stereo not given) | -24.5% (inactive) | 
